Here are results for ten molecules from PubChem BioAssay (NCI).

The panel holds about 83,000 compounds, 20% with a hit somewhere; the sample as a whole holds those more often.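 Plates (96-well) were seeded with cells, treated with compound at one concentration, and incubated for 48 hours before percent growth was determined.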 Values without a mark were called inactive. Active and inactive are the calls of the source. Rule for the calls: active = growth percent below 10; inactive = the rest.

Experiment in all cases: NCI-60 one-dose screen, 48 h (100 = growth as untreated, 0 = no growth, -100 = all killed)
The test system of test [1] is SN12C renal. Particulars: 10 µM unless noted.
Test [2] has as its system UO-31 renal. Particulars: 10 µM unless noted.
Test [3] deals with TK-10 renal. Particulars: 10 µM unless noted.
The subject of test [4] is ACHN renal. Particulars: 10 µM unless noted.
For test [5], the system named is CAKI-1 renal. Particulars: 10 µM unless noted.
Test [6] deals with A498 renal. Particulars: 10 µM unless noted.
In test [7] the test system is CCRF-CEM leukemia. Particulars: 10 µM unless noted.
Test [8] has as its system MOLT-4 leukemia. Particulars: 10 µM unless noted.
Test [9] has as its system SR leukemia. Particulars: 10 µM unless noted.
Test [10] concerns RPMI-8226 leukemia. Particulars: 10 µM unless noted.
Test [11] deals with OVCAR-8 ovarian. Particulars: 10 µM unless noted.
The subject of test [12] is OVCAR-5 ovarian. Particulars: 10 µM unless noted.
Test [13] deals with OVCAR-4 ovarian. Particulars: 10 µM unless noted.
In test [14] the test system is SK-OV-3 ovarian. Particulars: 10 µM unless noted.
Test [15] has as its system OVCAR-3 ovarian. Particulars: 10 µM unless noted.
Test [16] deals with HS 578T breast. Particulars: 10 µM.
Test [17] has as its system NCI/ADR-RES ovarian. Particulars: 10 µM unless noted.
The test system of test [18] is IGROV1 ovarian. Particulars: 10 µM unless noted.

Take `O=C(Nc1ccc(Oc2ccc(Nc3nc4ccccc4s3)cc2)cc1)Nc1ccc(Cl)c(C(F)(F)F)c1`: the growth in test [1] is 1.99% (active); in [2], 14.1%; in [3] it was 12.6%; in test [4], 3.09% (active); in test [5], 12.4%; in test [6], -18.3% (active). For the same molecule, the growth in [7] was 5.88% (active); in test [8] it was 5.65% (active); in [9] it was 0.688% (active); in test [10], -19.5% (active); in test [11], 6.28% (active); in test [12] it was 23.6%. The growth in [13] is 17.7%; in test [14], 12.1%; in test [15] it was -3.18% (active); in [16], 7.39% (active); in [17], 5% (active).
As to `COc1ccc(C2CC(c3cccc(Nc4ccnc5cc(Cl)ccc45)c3)=NN2c2ccc(Cl)cc2)cc1` (centres undefined), the growth is 89.7% in test [1]; 50.1% in [2]; 93.6% in [3]; 50.5% in test [4]; 1.94% (active) in test [5]; 49.7% in [6]. Also, the growth in [7] was 53.5%; in test [9], 69.7%; in test [10], 42.6%; in test [11], 56.6%; in test [12] it was 84.4%; in test [13] it was 95.9%. Moreover, the growth was 94.7% in [14], 99.1% in test [18], 74.2% in [15] and 90.5% in test [16].
For the molecule `NC(N)=N/N=C/c1ccccc1`, the growth in test [1] is 103%; in test [2] it was 88.3%; in test [3], 93.5%; in test [4] it was 106%; in test [5] it was 86.9%; in test [6], 97.7%. For the same molecule, the growth in [7] is 84.8%; in test [8], 95%; in [9], 96%; in test [10], 89.1%; in test [11], 99.5%; in test [12] it was 93.2%. Besides, the growth in test [13] is 101%; in [14], 101%; in test [15] it was 99.5%; in test [16], 101%; in test [17], 104%.
For the molecule `COc1ccc2[nH]cc(C(c3ccc(Cl)cc3)N3CCCC3)c2c1` (centres undefined), the growth in [1] is 109%; in test [2] it was 59%; in [3], 87.6%; in test [4], 93.1%; in test [5], 89.4%; in test [6], 87%. Moreover, the growth in test [7] is 70.2%; in test [8], 75.1%; in [9], 59.9%; in test [10] it was 85.9%; in test [11], 94.8%; in test [12], 101%. The growth is 104% in [13]; 109% in test [14]; 83.2% in [18]; 99.5% in test [15]; 86.3% in test [16]; 97.9% in [17].
On to `Cc1nc2ccc(Nc3nc(N4CCOCC4)nc(N4CCN(C)CC4)n3)cc2n1Cc1ccccc1`, for which the growth is 113% in [1]; 62.7% in test [2]; 87.2% in [3]; 94.7% in [4]; 102% in [5]; 40.6% in [6]. The growth is 79.9% in [7]; 24.9% in [9]; 65.4% in [10]; 93.6% in test [11]; 101% in test [12]; 112% in test [13]. Moreover, the growth in test [14] is 96.2%; in test [18], 98.2%; in [15], 94.7%; in test [16], 69.3%.
As to `NC(=O)c1noc(C(=O)c2ccccc2)c1N`, the growth in test [1] is 99.7%; in test [2] it was 90.2%; in [3] it was 92.5%; in [4], 99.6%; in test [5], 98.6%; in test [6] it was 72%. In addition, the growth in test [7] is 98.8%; in [8] it was 95.1%; in test [9], 90.8%; in test [10], 99.4%; in test [11] it was 97.3%; in test [13] it was 89.4%. For the same molecule, the growth is 107% in test [14]; 90.4% in [18]; 96.9% in [15]; 112% in test [16]; 112% in test [17].
With `Cc1nc2ccc(Nc3nc(NCCN4CCOCC4)nc(Nc4ccc(F)cc4)n3)cc2n1Cc1ccccc1`, the growth in test [1] was 61.8%; in test [2], 37.3%; in test [3], 60.6%; in [4], 52.2%; in test [5] it was 55.6%; in test [6], -13.9% (active). Further, the growth in [7] is 29.5%; in [8] it was 22.7%; in test [9], 0.147% (active); in test [10] it was 3.11% (active); in test [11], 50.2%; in [12] it was 84.1%. Also, the growth in test [13] was 98.1%; in test [18], 69%; in test [15], 73.7%; in test [16], 40.6%.
Take `Oc1ccc(Nc2ncnc3c2sc2ncccc23)cc1`: the growth in test [1] was 17.1%; in [2], -9.84% (active); in test [3], 59.7%; in test [4], 9.05% (active); in test [5], 13.1%; in [6], 8.96% (active). The growth in test [7] is 16%; in test [8], 12.2%; in [9], 7.62% (active); in test [10], 31.9%; in test [11] it was 7.28% (active); in test [12] it was 65%. Besides, the growth is 84.3% in [13]; 30.3% in test [14]; 52.3% in [18]; 55.8% in test [15]; 82.7% in [16]; 15.6% in test [17].
In the case of `COc1ccc(Nc2ncnc3c2sc2nc(C)cc(C)c23)cc1`, the growth in [1] was 99.7%; in [2], 91.5%; in test [3] it was 115%; in test [4], 97.2%; in [5], 99.2%; in [6], 91%. The growth in test [7] is 104%; in test [8] it was 95.9%; in [10], 101%; in test [11], 95%; in test [12] it was 93.1%; in [13] it was 95.2%. Further, the growth in test [14] was 118%; in test [18], 99.4%; in test [15] it was 113%; in [16] it was 93%; in [17], 108%.
For the molecule `c1ccc2c(Cc3csc4ccccc34)csc2c1`, the growth in test [1] was 97.1%; in test [2], 47.5%; in [3] it was 106%; in [4], 93.1%; in test [5] it was 81.2%; in test [6] it was 107%. Besides, the growth in test [7] was 94.2%; in [8], 87%; in test [9] it was 50%; in test [10], 94.8%; in test [11], 101%; in [12] it was 101%. Further, the growth was 88.3% in test [13]; 77.7% in test [14]; 92.5% in test [15]; 104% in [16]; 81.9% in test [17].
